Among the data in ChEMBL document CHEMBL2218924, “A broad activity screen in support of a chemogenomic map for kinase signalling research and drug discovery” (Biochem J, 2013) are residual activity values, retold here.

For test [1], the target named is T1, Serine/threonine-protein kinase BRSK1 (Homo sapiens) (UniProt Q8TDC3).
T1 sequence (whole entry): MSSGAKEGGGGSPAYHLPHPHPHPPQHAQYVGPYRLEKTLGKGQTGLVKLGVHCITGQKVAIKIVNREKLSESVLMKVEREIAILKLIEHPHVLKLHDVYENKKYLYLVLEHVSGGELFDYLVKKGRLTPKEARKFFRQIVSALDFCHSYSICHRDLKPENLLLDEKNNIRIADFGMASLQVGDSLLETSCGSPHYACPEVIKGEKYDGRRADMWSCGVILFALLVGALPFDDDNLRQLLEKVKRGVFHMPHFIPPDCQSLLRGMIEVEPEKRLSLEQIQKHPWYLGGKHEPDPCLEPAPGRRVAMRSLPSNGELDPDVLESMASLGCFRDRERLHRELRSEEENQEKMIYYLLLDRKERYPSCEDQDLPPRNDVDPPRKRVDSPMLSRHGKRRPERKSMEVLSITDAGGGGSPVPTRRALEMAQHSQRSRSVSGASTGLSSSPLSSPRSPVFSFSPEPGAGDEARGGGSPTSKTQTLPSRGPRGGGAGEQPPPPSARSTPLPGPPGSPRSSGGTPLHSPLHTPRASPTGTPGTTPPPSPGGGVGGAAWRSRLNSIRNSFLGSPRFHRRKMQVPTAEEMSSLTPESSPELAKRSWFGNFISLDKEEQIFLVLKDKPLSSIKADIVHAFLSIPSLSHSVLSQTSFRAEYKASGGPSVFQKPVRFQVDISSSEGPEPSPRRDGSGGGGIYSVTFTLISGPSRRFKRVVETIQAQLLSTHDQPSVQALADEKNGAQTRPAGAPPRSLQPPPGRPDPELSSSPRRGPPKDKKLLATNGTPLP
To be noted: at 1 µM.

Test [2] has as its target T1, Serine/threonine-protein kinase BRSK1 (Homo sapiens). To be noted: at 10 µM.
Test [3] has as its target T2, Serine/threonine-protein kinase BRSK2 (Homo sapiens) (UniProt Q8IWQ3).
T2 sequence (whole entry): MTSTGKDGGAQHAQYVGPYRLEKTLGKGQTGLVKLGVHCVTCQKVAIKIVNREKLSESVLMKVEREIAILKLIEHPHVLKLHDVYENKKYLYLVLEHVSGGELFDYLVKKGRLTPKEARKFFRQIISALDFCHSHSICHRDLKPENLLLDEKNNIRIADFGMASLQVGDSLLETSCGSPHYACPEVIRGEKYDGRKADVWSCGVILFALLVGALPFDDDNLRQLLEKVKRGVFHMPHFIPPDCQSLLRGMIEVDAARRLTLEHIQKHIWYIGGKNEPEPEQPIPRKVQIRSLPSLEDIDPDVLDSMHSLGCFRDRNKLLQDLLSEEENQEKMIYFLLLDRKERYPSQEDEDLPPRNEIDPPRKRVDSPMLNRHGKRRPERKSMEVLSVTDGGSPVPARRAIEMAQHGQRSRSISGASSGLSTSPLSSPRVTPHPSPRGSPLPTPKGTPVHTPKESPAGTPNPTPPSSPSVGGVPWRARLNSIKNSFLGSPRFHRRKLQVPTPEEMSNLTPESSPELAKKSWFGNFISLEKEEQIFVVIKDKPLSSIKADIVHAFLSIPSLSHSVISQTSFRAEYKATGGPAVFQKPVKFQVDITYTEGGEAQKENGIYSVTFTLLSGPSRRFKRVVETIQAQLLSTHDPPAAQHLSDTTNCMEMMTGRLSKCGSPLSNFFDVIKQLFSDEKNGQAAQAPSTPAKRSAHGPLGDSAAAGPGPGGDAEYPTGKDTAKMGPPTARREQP
The following applies: at 1 µM.

The target of test [4] is T2, Serine/threonine-protein kinase BRSK2 (Homo sapiens). The following applies: at 10 µM.
Test [5] has as its target T3, Cyclin-dependent kinase 1/cyclin B1 (Homo sapiens) (UniProt P06493+P14635). The following applies: at 1 µM.
Test [6] concerns the target T3, Cyclin-dependent kinase 1/cyclin B1 (Homo sapiens). The following applies: at 10 µM.
In test [7] the target is T4, Cyclin-dependent kinase 2/cyclin A (Homo sapiens) (UniProt P24941+P20248+P78396). To be noted: at 1 µM.
The target of test [8] is T4, Cyclin-dependent kinase 2/cyclin A (Homo sapiens). The following applies: at 10 µM.
Test [9] deals with T5, Cyclin-dependent kinase 2/cyclin E (Homo sapiens) (UniProt P24864+P24941+O96020). The following applies: at 1 µM.
The target of test [10] is T5, Cyclin-dependent kinase 2/cyclin E (Homo sapiens). To be noted: at 10 µM.
Test [11] addresses T6, CDK3/cyclin E (Homo sapiens) (UniProt P24864+O96020+Q00526). To be noted: at 1 µM.
Test [12] concerns the target T6, CDK3/cyclin E (Homo sapiens). The following applies: at 10 µM.
For test [13], the target named is T7, Cyclin-dependent kinase 5/CDK5 activator 1 (Homo sapiens) (UniProt Q00535+Q15078). The following applies: at 1 µM.
Test [14] deals with T7, Cyclin-dependent kinase 5/CDK5 activator 1 (Homo sapiens). The following applies: at 10 µM.
Test [15] shares this target. To be noted: at 1 µM. The source holds these as a separate data set.
Test [16] shares this target. To be noted: at 10 µM. This is another data set of the same source.
Test [17] has as its target T8, CDK6/cyclin D3 (Homo sapiens) (UniProt P30281+Q00534). To be noted: at 1 µM.
Test [18] concerns the target T8, CDK6/cyclin D3 (Homo sapiens). To be noted: at 10 µM.
The target of test [19] is T9, Cyclin-dependent kinase 7/ cyclin H (Homo sapiens) (UniProt P51946+P50613). To be noted: at 1 µM.
Test [20] concerns the target T9, Cyclin-dependent kinase 7/ cyclin H (Homo sapiens). The following applies: at 10 µM.

T3 sequence (P06493 whole entry, looked up): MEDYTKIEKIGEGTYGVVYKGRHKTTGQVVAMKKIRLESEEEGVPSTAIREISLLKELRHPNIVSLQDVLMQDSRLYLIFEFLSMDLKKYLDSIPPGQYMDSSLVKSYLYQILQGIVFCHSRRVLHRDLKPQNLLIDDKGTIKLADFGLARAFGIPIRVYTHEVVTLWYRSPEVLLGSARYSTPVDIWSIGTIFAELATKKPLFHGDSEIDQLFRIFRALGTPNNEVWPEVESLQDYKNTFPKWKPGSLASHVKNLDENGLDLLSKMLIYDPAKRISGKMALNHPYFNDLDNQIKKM
T3 sequence (P14635 whole entry, looked up): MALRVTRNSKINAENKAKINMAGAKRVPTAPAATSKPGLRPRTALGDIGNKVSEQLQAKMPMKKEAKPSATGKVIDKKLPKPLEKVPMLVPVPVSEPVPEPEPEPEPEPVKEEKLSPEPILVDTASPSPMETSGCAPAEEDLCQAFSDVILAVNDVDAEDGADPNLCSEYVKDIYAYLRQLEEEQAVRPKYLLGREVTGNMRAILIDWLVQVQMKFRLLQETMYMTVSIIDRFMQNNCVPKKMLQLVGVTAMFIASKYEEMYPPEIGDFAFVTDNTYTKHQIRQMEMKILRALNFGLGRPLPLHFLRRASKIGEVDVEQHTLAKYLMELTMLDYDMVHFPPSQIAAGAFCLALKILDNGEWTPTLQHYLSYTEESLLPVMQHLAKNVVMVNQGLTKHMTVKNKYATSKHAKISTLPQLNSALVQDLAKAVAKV
T7 sequence (Q00535 whole entry): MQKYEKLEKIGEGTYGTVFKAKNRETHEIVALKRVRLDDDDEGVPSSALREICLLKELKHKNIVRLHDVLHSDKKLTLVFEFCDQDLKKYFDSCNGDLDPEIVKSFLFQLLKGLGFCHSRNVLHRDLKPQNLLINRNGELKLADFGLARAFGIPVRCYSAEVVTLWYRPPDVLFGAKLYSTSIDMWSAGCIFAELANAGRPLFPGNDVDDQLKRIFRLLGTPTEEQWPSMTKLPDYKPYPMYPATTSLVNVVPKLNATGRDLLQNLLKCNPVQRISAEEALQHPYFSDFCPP
T7 sequence (Q15078 99-307 partner limits assumed): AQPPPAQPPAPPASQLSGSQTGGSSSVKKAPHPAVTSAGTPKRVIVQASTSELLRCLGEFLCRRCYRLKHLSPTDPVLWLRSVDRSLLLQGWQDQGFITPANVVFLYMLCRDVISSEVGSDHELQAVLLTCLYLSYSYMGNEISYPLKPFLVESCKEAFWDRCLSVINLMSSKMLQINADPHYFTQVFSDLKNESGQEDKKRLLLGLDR
T6 sequence (O96020 whole entry, looked up): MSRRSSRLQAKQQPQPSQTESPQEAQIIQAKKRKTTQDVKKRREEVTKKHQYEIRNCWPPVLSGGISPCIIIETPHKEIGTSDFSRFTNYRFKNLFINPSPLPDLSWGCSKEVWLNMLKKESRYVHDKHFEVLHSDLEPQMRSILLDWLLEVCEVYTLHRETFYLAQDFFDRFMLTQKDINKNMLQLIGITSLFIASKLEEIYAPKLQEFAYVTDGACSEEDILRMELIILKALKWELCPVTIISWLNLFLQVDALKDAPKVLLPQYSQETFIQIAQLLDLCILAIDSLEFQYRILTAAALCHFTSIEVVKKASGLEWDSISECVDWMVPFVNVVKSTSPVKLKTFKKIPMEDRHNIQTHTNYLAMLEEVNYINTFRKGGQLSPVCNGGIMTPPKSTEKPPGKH
T6 sequence (P24864 whole entry, looked up): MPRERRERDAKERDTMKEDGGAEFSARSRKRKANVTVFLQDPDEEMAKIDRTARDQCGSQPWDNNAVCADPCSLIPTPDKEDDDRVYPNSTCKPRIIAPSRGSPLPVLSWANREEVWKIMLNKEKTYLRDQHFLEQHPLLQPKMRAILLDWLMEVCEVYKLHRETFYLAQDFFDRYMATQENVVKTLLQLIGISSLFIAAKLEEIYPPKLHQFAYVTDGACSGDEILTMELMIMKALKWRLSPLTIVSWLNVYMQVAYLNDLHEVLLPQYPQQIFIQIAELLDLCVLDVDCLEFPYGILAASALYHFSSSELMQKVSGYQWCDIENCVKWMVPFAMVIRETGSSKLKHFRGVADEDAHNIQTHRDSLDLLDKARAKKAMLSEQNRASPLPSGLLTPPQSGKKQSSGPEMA
T6 sequence (Q00526 whole entry, looked up): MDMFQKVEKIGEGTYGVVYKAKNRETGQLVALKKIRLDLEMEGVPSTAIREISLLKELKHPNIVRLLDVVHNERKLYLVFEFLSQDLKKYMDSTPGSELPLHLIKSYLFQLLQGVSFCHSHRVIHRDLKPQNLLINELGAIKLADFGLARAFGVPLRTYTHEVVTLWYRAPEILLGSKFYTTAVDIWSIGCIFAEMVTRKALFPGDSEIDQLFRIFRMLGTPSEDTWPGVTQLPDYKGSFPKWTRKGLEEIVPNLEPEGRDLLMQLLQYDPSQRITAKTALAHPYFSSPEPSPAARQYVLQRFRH

For `O=C1Nc2ccc(Cl)cc2/C1=C/c1cc(Cl)c(O)c(Cl)c1`, the residual activity in test [1] is 40%; in test [2], 29%; in test [3] it was 86%; in test [4], 47%; in test [5], 95%; in test [6], 97%. Also, the residual activity is 118% in test [7]; 79% in test [8]; 95% in test [9]; 97% in [10]; 90% in test [11]; 73% in test [12]. For the same compound, the residual activity in test [13] amounted to 97%; in [14] it was 77%; in test [15], 97%; in test [16], 80%; in [17], 89%; in [18], 86%. The residual activity in test [19] was found to be 84%; in test [20] it was 87%.

For the compound `O=C(O)/C=C/c1cc(Br)c(Br)c(Br)c1Br`, the residual activity was found to be 103% in test [1]; 49% in [2]; 91% in [3]; 45% in [4]; 109% in test [5]; 56% in test [6]. Moreover, the residual activity in test [8] is 67%; in test [9] it was 100%; in test [10] it was 91%; in test [11] it was 103%; in test [12], 87%; in test [13] it was 94%. Also, the residual activity in test [14] was 84%; in test [16], 76%; in test [17], 100%; in [18], 95%; in [19] it was 104%; in test [20] it was 89%.

In the case of `O=C1NC(=O)c2c1c1c3ccccc3[nH]c1n1cncc21`, the residual activity in test [1] came to 32%; in test [2], 25%; in test [3], 23%; in test [4] it was 17%; in [5], 83%; in test [6], 53%. Moreover, the residual activity in [7] was determined as 64%; in [8] it was 61%; in test [9] it was 58%; in [10] it was 35%; in test [11], 48%; in test [12] it was 27%. Moreover, the residual activity in test [13] turned out to be 49%; in [14] it was 30%; in [15], 52%; in test [16] it was 30%; in test [17], 62%; in test [18] it was 28%. Moreover, the figures for the residual activity in test [19] and in test [20] were 87% and 69%, respectively.

Consider `Nc1ncnc2c1cnn2-c1ccccc1`, for which the residual activity in test [1] came out at 23%; in [2] it was 23%; in [3], 97%; in [4] it was 54%; in [7], 125%; in test [8] it was 94%. For the same compound, the residual activity worked out at 98% in test [9]; 95% in [11]; 86% in test [12]; 92% in test [15]; 79% in test [16]; 95% in [17]. The figures for the residual activity in [18], in test [19] and in test [20] were 85%, 86% and 88%, respectively.

Regarding `NC(=O)Nc1sc(-c2ccc(F)cc2)cc1C(N)=O`, the residual activity in test [1] stood at 55%; in [2] it was 15%; in test [3], 83%; in test [4], 18%; in test [5], 100%; in test [6], 57%. Also, the residual activity in [7] was 59%; in [8] it was 21%; in test [9], 79%; in test [10], 26%; in test [11], 73%; in test [12] it was 43%. For the same compound, the residual activity in [13] is 70%; in [14], 33%; in test [15], 81%; in test [16], 33%; in test [17], 78%; in test [18], 33%. Moreover, the results for the residual activity in test [19] and in [20] were 87% and 61%, respectively.

On to `COc1cc2nccc(Oc3ccc(NC(=S)NC(=O)c4ccccc4C)cc3)c2cc1OC`, for which the residual activity in test [1] is 100%; in test [2], 56%; in [3] it was 89%; in test [4], 89%; in [11] it was 89%; in [12], 74%. For the same compound, the residual activity in [13] turned out to be 85%; in test [14] it was 86%; in [15] it was 97%; in test [16] it was 86%; in [17], 78%; in [18], 77%. Further, the residual activity in test [19] is 75%; in test [20] it was 87%.

On to `O=C1NC(=O)C(c2c[nH]c3ccccc23)=C1c1c[nH]c2ccccc12`, for which the residual activity in [1] came to 27%; in test [2], 35%; in [3] it was 73%; in test [4], 35%; in test [6], 39%; in test [7], 97%. Moreover, the residual activity in [8] came to 19%; in test [9] it was 79%; in test [10], 30%; in test [12], 29%; in [13], 74%; in test [14], 28%. In addition, the residual activity in [15] came to 76%; in test [16], 42%; in test [19] it was 76%; in test [20], 32%.

As for `N#C/C(=C1/Nc2ccccc2S1)c1ccnc(NCCc2cccnc2)n1`, the residual activity in [1] stood at 80%; in test [2], 45%; in [3], 96%; in test [4] it was 29%; in [7] it was 81%; in test [8], 33%. Moreover, the residual activity in test [11] is 84%; in test [12], 44%; in [13], 74%; in [14], 54%; in test [15], 88%; in [16], 49%. Besides, the residual activity in test [17] worked out at 100%; in [18] it was 63%; in test [19] it was 80%; in [20] it was 54%.

In the case of `O=C(NC(NC(=S)Nc1ccc(F)c([N+](=O)[O-])c1)C(Cl)(Cl)Cl)C(c1ccccc1)c1ccccc1` (centres undefined), the residual activity in test [1] worked out at 91%; in [2], 63%; in test [3], 93%; in test [4] it was 73%; in test [8], 96%; in test [9] it was 90%. Moreover, the residual activity in test [10] turned out to be 77%; in [11], 100%; in test [12], 93%; in [13], 98%; in test [16], 83%; in test [17], 97%. In test [18], the residual activity amounted to 94%.

As to `O=C(c1cc2cc(O)ccc2[nH]1)c1cc2cc(O)ccc2[nH]1`, the residual activity in test [1] was found to be 5%; in test [2] it was 7%; in [3] it was 37%; in [4], 6%; in [5], 60%; in test [6], 15%. Besides, the residual activity in [7] turned out to be 78%; in test [8] it was 9%; in test [9], 50%; in [10] it was 13%; in test [11], 51%; in test [12], 8%. Besides, the residual activity in test [13] is 23%; in [14], 4%; in test [15], 37%; in test [16] it was 6%; in test [17], 38%; in test [18] it was 7%. Further, the results for the residual activity in test [19] and in [20] were 76% and 41%, respectively.

`CC(C)(C)c1nc2c3ccc(F)cc3c3c(=O)[nH]ccc3c2[nH]1`: the residual activity in [1] came out at 32%; in test [2], 7%; in test [3] it was 13%; in test [4], 4%; in test [12] it was 54%; in test [17], 71%. Moreover, the values for the residual activity in [18] and in [19] were 50% and 69%, respectively.

For `O=c1c(-c2ccc(F)cc2)c(-c2ccncc2)[nH]n1-c1ccc(Cl)cc1`, the residual activity came to 100% in test [1]; 59% in test [2]; 76% in test [4]; 99% in [7]; 102% in [10].

In the case of `Oc1cccc(-c2nc(N3CCOCC3)c3oc4ncccc4c3n2)c1`, the residual activity worked out at 95% in test [1]; 84% in test [2]; 96% in test [3]; 100% in test [4]; 129% in [7]; 93% in [8]. Moreover, the residual activity amounted to 118% in [11]; 97% in [12]; 92% in test [15]; 91% in [16]; 91% in test [17]; 67% in test [18]. In addition, the residual activity stood at 86% in test [19] and 96% in [20].
